# According to PubChem BioAssay:
# Calls of active or inactive are those of the source. Unless noted, the rule behind the calls is not given here.
# Legend:
# [1] = test system: XIP peptide (Xip251-270) binding; assay: small-molecule binders of XIP peptide, primary screen, biochemical, small-molecule microarray, fluorescence 635/667 nm, 0.1 µg/mL protein (AID 1182); details: fluorescent protein binding, 635 nm, higher = more signal, called active from +8 up or from −8 down
# XIP peptide (Xip251-270) = assay: small-molecule binders of XIP peptide, primary screen, biochemical, small-molecule microarray, fluorescence 635/667 nm, 0.5 µg/mL protein (AID 1183); details: small-molecule microarray binding, fluorescence 635 nm; higher = more signal
# [2] = Plasmodium falciparum growth inhibition, primary screen, strain 3D7, DAPI fluorescence, 100 nL (AID 1184);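 note: parasites grown inside human red blood cells in medium with human serum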; details: P. falciparum 3D7 growth, 3 d, higher = more signal
# [3] = target: Homeobox protein Hox-A13 (Mus musculus) (UniProt Q62424); assay: inhibitors of HoxA13-DNA binding, primary screen, biochemical, fluorescence polarization, labeled oligonucleotide (AID 1185); details: 15 min, higher = more signal, called active from +8 up or from −8 down
# [4] = inhibitors of hydroxyurea-induced Chk1 phosphorylation, primary screen, imaging, HeLa, phospho-Chk1 antibody, percent positive cells (AID 1186); details: hydroxyurea-induced phospho-Chk1 immunofluorescence imaging, higher = more signal
# [5] = inhibitors of hydroxyurea-induced Chk1 phosphorylation, primary screen, imaging, HeLa, phospho-Chk1 nuclear intensity (AID 1187); details: hydroxyurea-induced phospho-Chk1 immunofluorescence imaging, higher = more signal
# Homeobox protein Hox-A13 (Mus musculus), sequence (Q62424 whole entry, looked up): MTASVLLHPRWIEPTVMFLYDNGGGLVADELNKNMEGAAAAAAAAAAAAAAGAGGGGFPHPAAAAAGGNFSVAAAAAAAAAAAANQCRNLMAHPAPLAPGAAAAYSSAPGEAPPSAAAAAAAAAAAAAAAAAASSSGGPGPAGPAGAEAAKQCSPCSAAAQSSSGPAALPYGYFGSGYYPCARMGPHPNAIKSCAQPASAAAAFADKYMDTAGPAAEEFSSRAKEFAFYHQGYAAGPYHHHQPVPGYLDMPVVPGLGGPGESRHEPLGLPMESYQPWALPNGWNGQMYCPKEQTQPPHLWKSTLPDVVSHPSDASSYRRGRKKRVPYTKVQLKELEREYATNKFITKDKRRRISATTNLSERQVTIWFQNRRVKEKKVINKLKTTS
SMILES,composite z-score [1],composite z-score (XIP peptide (Xip251-270)),z-score [2],z-score [3],z-score [4],z-score [5]
CN1C(=O)C2C=CC(C(O)c3ccc(I)cc3)N(Nc3ccccc3)C2C1=O (configuration not stated),0.56 (inactive),0.755,-0.371,-4.54 (inactive),0.178 (inactive),0.0306 (inactive)
CCOC(=O)C1=CCC(c2ccco2)N(S(=O)(=O)c2ccc(C)cc2)C1 (configuration not stated),0.397 (inactive),0.704,-0.0601,-4.57 (inactive),-0.641 (inactive),-0.942 (inactive)
CN(C)C(=O)[C@]1(CCS(=O)(=O)c2ccccc2)N=C(c2ccc(OCCCO)cc2)O[C@@H]1c1ccccc1,0.428 (inactive),0.701,-1.96,-5.77 (inactive),-0.161 (inactive),0.0689 (inactive)
O=C(N1CCOCC1)[C@@]1(CCS(=O)(=O)c2ccccc2)N=C(c2ccc(OCCCO)cc2)O[C@H]1c1ccccc1,1.79 (inactive),0.747,-1.39,-5.53 (inactive),0.0192 (inactive),0.249 (inactive)
C=C(C(=O)CC[C@H](OC(=O)c1ccccc1-c1ccccc1C(=O)O)c1ccccc1OCCO)C(C)C,-0.0286 (inactive),0.7,-2.47,-5.13 (inactive),-0.126 (inactive),-0.0147 (inactive)
COCCOC(=O)N1C(=O)[C@@]2(c3cc(C#Cc4ccc(OC)cc4)ccc31)[C@H](C(=O)NC[C@H](O)c1ccccc1)[C@H]1C(=O)O[C@H](c3ccccc3)[C@H](c3ccccc3)N1[C@@H]2c1ccc(OCCO)cc1,0.271 (inactive),0.591,-2.17,1.56 (inactive),0.0092 (inactive),0.117 (inactive)
Cc1ccc(C(C)CC(O)C2C=CC3C(=O)N(c4ccccc4)C(=O)C3N2Nc2ccc(C#N)cc2)o1 (configuration not stated),0.662 (inactive),0.322,0.25,-3.75 (inactive),0.124 (inactive),0.222 (inactive)
COc1cc(CO)cc(I)c1O[C@H]1C=C(C(=O)NCCO)C[C@@H](NCC2CCCCC2)[C@@H]1O,0.0593 (inactive),0.465,-0.68,-3.57 (inactive),-1.23 (inactive),-0.873 (inactive)
[N-]=[N+]=Nc1ccccc1C[C@]1(C(=O)NCc2ccccc2)COC(c2ccc(OCCCO)cc2)=N1,0.261 (inactive),0.651,-2.38,-5.36 (inactive),-0.364 (inactive),-0.571 (inactive)
CC1(C)C(=O)C(c2ccccc2)=C2CN3C(=O)N(CCc4ccccc4)C(=O)C3(Cc3ccc(F)cc3)C=C21 (configuration not stated),0.2 (inactive),0.328,-1.81,-1.99 (inactive),0.478 (inactive),-0.173 (inactive)
[N-]=[N+]=Nc1ccccc1[C@@H]1OC(c2ccc(OCCCO)cc2)=N[C@]1(Cc1ccccc1)C(=O)NCc1ccccc1,0.174 (inactive),0.804,-1.97,-0.694 (inactive),0.458 (inactive),0.433 (inactive)
COC(=O)C1=CC(CCCO)=CC(C)N(Cc2cccc(OC(F)(F)F)c2)C=C1C(=O)OC (configuration not stated),0.0257 (inactive),0.526,-1.12,-7.74 (inactive),-0.249 (inactive),-0.655 (inactive)
Cc1ccccc1C(O)C1C=CC2C(=O)NC(=O)C2N1Nc1ccc(Cl)cc1Cl (configuration not stated),3.24 (inactive),0.693,0.254,-5.08 (inactive),0.165 (inactive),-0.016 (inactive)
O=C1N(CCS(=O)(=O)c2ccccc2)Cc2ccccc2[C@@H]2OC(c3ccc(OCCCO)cc3)=N[C@]12CCS(=O)(=O)c1ccccc1,1.25 (inactive),0.86,-2.1,0.71 (inactive),0.367 (inactive),0.793 (inactive)
CO[C@H]1O[C@H](CO)[C@@H](OC(=O)Nc2cccc(F)c2)[C@H](OC(=O)Nc2ccccc2-c2ccccc2)[C@H]1OC(=O)Nc1ccccc1-c1ccccc1,0.184 (inactive),0.857,-1.7,-4.36 (inactive),-0.788 (inactive),-1.36 (inactive)
C=C[C@@H](OC)[C@H](OC(=O)Nc1ccc(SC)cc1)c1ccc(OCCO)cc1,-0.302 (inactive),0.709,0.0419,-5.58 (inactive),-0.0838 (inactive),0.168 (inactive)
C=CCC(OC(C)=O)[C@@H]1[C@@H](N(Cc2ccc(-c3ccccc3)cc2)C(=O)c2ccc(C)cc2)c2cc(OCCCO)ccc2N1C(=O)Cc1ccc2ccccc2c1 (some centres not stated),0.254 (inactive),0.0529,-0.481,-1.28 (inactive),-0.816 (inactive),-0.488 (inactive)
CC(C)C[C@@H]1NC(=O)[C@@H]2C[C@H](C(=O)NCCCCCC[N+](C)(C)C)[C@H](c3cccc(OCCO)c3)N2C1=O,0.753 (inactive),0.869,0.169,-5.12 (inactive),-0.282 (inactive),-0.178 (inactive)
C=C(CCCC)C(=O)CC[C@@H](OC(=O)c1cccnc1)c1ccc(OCCO)cc1,0.408 (inactive),0.713,-2.28,-3.82 (inactive),1.27 (inactive),1.21 (inactive)
COC(=O)C1N=C(c2ccc(OCCCO)cc2)N(c2ccccc2)O1 (configuration not stated),2.4 (inactive),0.864,0.704,-3.85 (inactive),-0.729 (inactive),-0.63 (inactive)
NCCCCCNC(=O)[C@H]1C[C@H]2C(=O)N[C@@H](Cc3ccccc3)C(=O)N2[C@H]1c1ccc(O)cc1,1.46 (inactive),0.75,-0.236,-3.78 (inactive),1.01 (inactive),0.921 (inactive)
CCCNC(=O)[C@@]1(Sc2ccc(C)cc2)CC(=O)N(C(C)C)[C@@H]1c1ccc(CO)cc1I,1.51 (inactive),-0.964,-0.221,-3.48 (inactive),0.366 (inactive),0.197 (inactive)
